From PubChem
Most compounds without a hit are left out; they make up all but 8.1% or so of the library.
RORg inh – blocks mouse ROR gamma transcriptional activity. P51450. 5.4% of 310,000 active. Potency, µM (top dose mostly 53.6 µM), for inactives: at the highest dose activity change, negative = inhibition, usual class: inhibitors. AID 2551. Drosophila S2 Gal4-RORgamma UAS-luciferase reporter, 20 h; note: % is set by controls: 0 for no effect and ±100 for the full control effect; nearly all actives have a fitted effect of over 60% in size
Target sequence (P51450 whole entry, looked up, the tested form may be a part): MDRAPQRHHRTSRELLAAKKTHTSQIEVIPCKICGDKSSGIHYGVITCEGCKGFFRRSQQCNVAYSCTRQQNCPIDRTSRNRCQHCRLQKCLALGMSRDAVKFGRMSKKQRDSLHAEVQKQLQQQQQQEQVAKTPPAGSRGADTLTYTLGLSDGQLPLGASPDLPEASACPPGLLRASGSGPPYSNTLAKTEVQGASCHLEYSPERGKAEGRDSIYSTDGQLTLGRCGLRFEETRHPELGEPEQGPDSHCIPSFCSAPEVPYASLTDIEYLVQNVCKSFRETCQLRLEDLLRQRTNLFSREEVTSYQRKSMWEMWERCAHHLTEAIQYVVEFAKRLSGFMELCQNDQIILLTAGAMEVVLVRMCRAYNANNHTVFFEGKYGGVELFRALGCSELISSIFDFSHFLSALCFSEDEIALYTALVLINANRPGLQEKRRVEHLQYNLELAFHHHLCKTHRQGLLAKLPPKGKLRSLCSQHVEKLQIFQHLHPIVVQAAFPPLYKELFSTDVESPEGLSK
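Stable Schneider cell line, Gal4 DNA-binding domain fused to ROR gamma, UAS-luciferase. Cmpd 1 hr RT → CuSO4 700 uM final → 20 hr RT → luciferase reagent 10 min → luminescence.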
Epigenetic reg – derepresses silenced GFP reporter in murine cells. murine LDR cells, GFP reporter derepression, 30 h. Potency, µM (highest dose often 53.9 µM), for the others: at the top dose GFP activation, actives largely listed as activators. 0.2% of 280,000 active; note: % of control where 0% means no effect; nearly all actives have a fitted effect of over 60% in size
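Reporter derepression read as number of fluorescent GFP-positive objects, 20-120 um in size, counted by laser-scanning cytometer. Mouse LDR line with an epigenetically silenced CMV-GFP locus; compound incubation 30 h, 37 C.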
ClpP mod – qHTS Assay for Activators of ClpP; purified B. subtilis ClpP, FRET peptide cleavage, 20 min; Potency, µM (highest dose often 57.5 µM), for the others: at the highest dose activity change, negative = active; 1.9% of 340,000 active; active = well fitted falling curve with a large enough effect; inconclusive = small, poorly fitted or top-dose-only effect; inactive = no such curve, though single readings can be large or run the other way; note: the source files actives as falling curves though it sought activators and does not explain the sign; nearly all actives have a fitted effect of over 65% in size
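ClpP 10 microg/mL final, pH 8 Tris/KCl buffer with BSA, glycerol, Tween-20; compound pinned in; FRET-FV substrate; RT 20 min; Ex320/Em430; ΔFRET vs ADEP 5.8 microM, DMSO, no enzyme.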
Sfp PPTase inh – blocks B. subtilis Sfp PPTase activity | Biochemical Sfp PPTase activity, qHTS | Potency, µM, for inactives: largest response in the series, negative = inhibition, most hits filed as inhibitors | 3.5% of 310,000 active | AID 1490;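 note: the enzyme is Sfp with the accession as filed and its product quenches rhodamine fluorescence; 0% = enzyme reaction without inhibitor and -100% = no enzyme wells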
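Fluorescence-quenching assay with 15 nM Sfp, 5 uM rhodamine-CoA and 12.5 uM BHQ-2-labelled ybbR peptide in pH 7.6 Hepes/MgCl2 buffer. Enzyme was pre-incubated with compound for 15 min at room temperature. Rate was taken from the 30-min fluorescence change (525/598 nm).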
PINK1 modulator – PINK1 expression modulation; PINK1 immunofluorescence, high-content cytometry, 24 h; Potency, µM (top dose mostly 76.6 µM), for inactives: at the highest dose activation (PINK1 increase), hits mostly activators; 0.2% of 410,000 active; AID 624263; active = well fitted activation curve with a large enough effect; inconclusive = small, poorly fitted or top-dose-only effect; cell line not stated here; note: % of control where 0% means no effect; nearly all actives have a fitted effect of over 65% in size
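Measures PINK1 amount and localization on or inside mitochondria by immunofluorescence. Stable cells get compounds at 5 concentrations for 24 hours before fixation and staining; CCCP controls included.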
Gal4-VP16 FLuc – counter-screen for ROR gamma inhibitors: Gal4-VP16 reporter; Drosophila S2 Gal4-VP16 UAS-luciferase, luminescence, 20 h; Potency, µM (titrated, usually from 53.6 µM), for the others: at the top dose activity, negative = inhibition, actives largely listed as inhibitors; 3.5% of 310,000 active;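 note: Gal4-VP16 expression switched on by copper sulfate through the metallothionein promoter; % is set by controls: 0 for no effect and ±100 for the full control effect; nearly all actives have a fitted effect of over 50% in size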
Numbers without * were called inactive; ? = inconclusive; nt = not tested or not shown; [ ] = another dose, or the depositor's remark. Unless noted, calls come from the whole dose curve; as a rule, active = well fitted curve in the direction sought with a large enough effect; inconclusive = small, poorly fitted or top-dose-only effect, or another doubt; inactive = no such curve, though single readings can be large; an effect the other way counts as inactive or inconclusive. Potency is the fitted concentration of half-maximal effect.

SMILES	RORg inh	Epigenetic reg	ClpP mod	Sfp PPTase inh	PINK1 modulator	Gal4-VP16 FLuc
CN1CCN(Cc2cc(COCc3ccccc3)c3cccnc3c2O)CC1	2µM*	3.55µM*	-0.8%	-0.8%	-1.0%	1.26µM*
O=C(NC(=S)NCc1ccc(Cl)cc1Cl)c1ccco1	nt	nt	0.3%	nt	4.0%	nt
Cc1cccc(N2CCN(C(=O)CCNS(=O)(=O)c3ccc4c(c3)CCN4C(=O)C3CC3)CC2C)c1 (stereo not drawn)	nt	1.1%	0.2%	nt	-3.0%	nt
C=C(Cl)COc1ccc2c(CC)cc(=O)oc2c1	13.6%	-0.9%	25.1µM*	6.4%	-0.2%[38.3 µM]	-1.1%
CCCCNC(=O)N1CCN(C(c2ccccc2)c2ccccc2)CC1	-38.7%	nt	-0.8%	-22.1%	0.3%	13.5%
O=C(COC(=O)/C=C/c1ccco1)NCc1ccco1	-0.4%	-0.1%	0.4%	50.1µM*	0.9%	8.7%
Cc1cc(Cl)ccc1NC(=S)N1CCN(Cc2ccccc2)CC1	11.2µM*	-1.0%	4.0%	14.4%	2.4%	12.6µM*
Cc1ccc(NC(=S)NCCSc2ccc(Cl)cc2)cc1	0.794µM*	-2.0%	nt	19.6%	0.1%	0.891µM*
CCCc1c(C(=O)N/N=C(\C)c2ccccc2O)nnn1-c1nonc1N	nt	nt	-0.2%	nt	2.2%	nt
CCOC(=O)CCNC(C)C1COc2ccccc2O1 (stereo not drawn)	-9.2%	-9.8%	6.31µM*	-24.8%	-0.9%	-5.0%
COCC1CCN(C(=O)c2cc(COc3ccc4ncccc4c3)on2)CC1	?	0.3%	nt	13.4%	1.7%	6.31µM*
COC(=O)c1c(NC(=O)Cc2coc3cc(C)ccc23)sc2c1CCC2	nt	0.0%	?	nt	-1.6%	nt
CC(=O)Nc1c(O)nc(SCC(=O)Nc2c(C)cccc2C)[nH]c1=O	14.2%	-0.2%	0.4%	79.4µM*	1.8%[38.3 µM]	-0.3%
Cc1cccn2c(=O)c(/C=C(\C#N)c3nc4ccccc4s3)c(Oc3ccc(Br)cc3)nc12	nt	0.0%	?	nt	4.0%	nt
CC1=NN(C(N)=S)C(=O)C1N=Nc1ccccc1O (stereo not drawn)	-40.1%	nt	0.1%	9.6%	0.8%	-28.3%
Cc1cc(C)cc(Nc2nc(-c3ccc(S(=O)(=O)N4CCCC4)cc3)cs2)c1	15.6%[10 µM]	-1.1%	3.7%	2.6%	8.8%	3.1%
CCN(CC)C1CCN(C(=O)c2cnn(-c3nccc(-c4ccco4)n3)c2C(C)C)C1 (stereo not drawn)	nt	nt	nt	nt	0.2%	nt
Cc1ccccc1OCc1nc2ccc(S(=O)(=O)N3CCOCC3)cc2[nH]1	-17.2%	-4.5%	-29.3%	39.8µM*	25.9%[38.3 µM]	5.6%
CC(=O)c1ccccc1OCCOCCOCCOc1ccccc1C(C)=O	18.0%	2.2%	0.891µM*	29.7%	1.8%	3.4%
c1ccc(-c2nnc(CN3CCN(c4ccccn4)CC3)o2)cc1	nt	3.0%	-13.8%	nt	5.8%	nt
COc1ccccc1NC(=O)Cn1c(=O)n(Cc2nc(-c3ccccc3)no2)c(=O)c2ccccc21	nt	-0.9%	-7.0%	nt	0.2%	nt
Cc1sc2ncnc(NCc3ccco3)c2c1C	18.9%	-1.4%	-4.2%	-9.9%	?	20µM*
CCN(CC)CCCNC(=S)N(Cc1ccco1)Cc1cc2cc3c(cc2[nH]c1=O)OCCO3	-14.2%[10 µM]	0.0%	nt	79.4µM*	nt	-8.3%
O=C(NCC(c1ccco1)S(=O)(=O)c1ccc(Cl)cc1)c1ccccc1F (stereo not drawn)	nt	-4.2%	0.6%	nt	0.5%	nt
Cc1ccccc1-n1cc(CNC(=O)CN2Cc3ccccc3OC(C)C2)cn1 (stereo not drawn)	nt	nt	nt	nt	0.7%	nt
CCOc1ccc(-c2cc(C(=O)N3CCN(C)CC3)c3ccccc3n2)cc1	29.9%	-1.1%	28.2µM*	18.6%	2.7%[38.3 µM]	?
FC(F)(F)c1ccc(Cl)c(-n2c(Cc3cccs3)n[nH]c2=S)c1	?	0.4%	-5.4%	79.4µM*	-0.7%	5.3%
